Assay results from the supplement of paper PMC10981050.
“And” between values parts separate entries of the source, which are not always exact repeats. Equal entries are not always repeated. Structures can show the parent of a compound that is named as a salt.

Assays:
Assay in all cases: cell viability relative to vehicle control; higher = less cytotoxic
Settings in all cases: 10 µM
K562 = system: K562
How it was run: (§1)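 Each screen used CRISPR-edited mutant and wild-type clones from four leukaemia lines. Compounds were acoustically dispensed at a single 10 µM dose, and CellTiter-Glo luminescence was read after 48 h with the supernatant first removed. Viability was analysed in Genedata Screener and given as percent of the on-plate vehicle control.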

MARIMO = system: MARIMO
How it was run: as §1

MOLM14 = system: MOLM14
How it was run: as §1

OCI-AML2 = system: OCI-AML2
How it was run: as §1

SMILES	cell viability (K562; SRSF2 genotype: SRSF2 P95H/wt)	cell viability (K562; SRSF2 genotype: SRSF2 wt/wt) [%]	cell viability (MARIMO; SRSF2 genotype: SRSF2 P95H/wt) [%]	cell viability (MARIMO; SRSF2 genotype: SRSF2 wt/wt) [%]	cell viability (MOLM14; SRSF2 genotype: SRSF2 P95H/wt) [%]	cell viability (MOLM14; SRSF2 genotype: SRSF2 wt/wt) [%]	cell viability (OCI-AML2; SRSF2 genotype: P95H/wt) [%]	cell viability (OCI-AML2; SRSF2 genotype: wt/wt) [%]
Cc1cc(OCc2nnc(SC3CCCC3)n2-c2cccnc2)ccc1-c1ccc(S(C)(=O)=O)cc1	0.65% and 0.74%	1.74	0.85	1.72	0.25	0.26	0.24	0.79
CCOC(=O)c1cc(O)c(O)c(O)c1 [Ethyl gallate]	98.4% and 88.5%	87.8	72.1	88.3	78.5	87.2	80.6	86.8
CC(=O)OCC1=C(C(=O)O)N2C(=O)[C@@H](NC(=O)Cc3cccs3)[C@H]2SC1 [Cephalothin]	94.9% and 98.7%	96.1	95.8	100	94.7	101	95.1	104
CC(C)=CCC/C(C)=C\CO [Nerol]	109% and 104%	104	110	114	106	107	103	109
N=C1S/C(=C\c2ccc(-c3ccc4c(c3)C(=O)NC4=O)o2)C(=O)N1c1ccc(Br)cc1 [Bioymifi]	95.1% and 88.2%	87.4	99	101	90.1	93.1	96.6	93.1
CCN(CC)Cc1cc(Nc2ccnc3cc(Cl)ccc23)ccc1O [Amodiaquine hydrochloride]	80.3% and 76.8%	74	61	67.4	40.2	31.1	39	33.4
Nc1ncn([C@H]2C[C@H](O)[C@@H](CO)O2)c(=O)n1 [Decitabine]	77.9% and 88.9%	80.9	69.5	73.8	47.4	39.7	54.4	58.2
C=CC(=O)Nc1cc(Nc2nccc(-c3c[nH]c4ccccc34)n2)c(OC)cc1N(C)CCN(C)C	12.6% and 20.8%	24	6.47	9.15	0.38	0.41	0.35	0.67
COC(=O)[C@H](Cc1ccccc1)NC(=O)[C@@H](N)CC(=O)O [Aspartame]	101% and 92.2%	91.6	102	101	98.8	97.1	93.6	92.1
COc1ccc(-c2cc(=O)c3c(O)c(OC)c(O)cc3o2)cc1OC [Eupatilin]	101% and 99.5%	97	92.3	98.2	48.7	60.2	69.4	71.2
Fc1ccc(Cn2c(Cl)nc3ccccc32)cc1 [2-Chloro-1-(4-fluorobenzyl)benzimidazole]	77.4% and 80.8%	86.5	64.6	64.5	77.2	84	28.5	36.5
CN(C)CC(=O)Nc1ccc2[nH]c(=O)c3ccccc3c2c1	97.7% and 93.8%	94.9	100	94.6	89.1	96	91.6	98.4
Cc1nnc(NS(=O)(=O)c2ccc(N)cc2)s1 [Sulfamethizole (Proklar)]	109% and 97.9%	104	107	106	100	107	108	111
CC(=O)O[C@H]1C(=O)[C@@]2(C)[C@H]([C@H](OC(=O)c3ccccc3)[C@]3(O)C[C@H](OC(=O)[C@H](O)[C@@H](NC(=O)c4ccccc4)c4ccccc4)C(C)=C1C3(C)C)[C@]1(OC(C)=O)CO[C@@H]1C[C@@H]2O [Paclitaxel (Taxol)]	24.2% and 40.5%	35.7	7.78	4.98	9.66	2.55	7.7	12.1
CCC[C@@H]1C[C@@H](C(=O)N[C@@H]([C@H]2O[C@H](SC)[C@H](O)[C@@H](O)[C@H]2O)[C@H](C)Cl)N(C)C1 [Clindamycin HCl]	91.2% and 108%	102	94.1	99.9	96.5	108	83.9	85.3
Cc1ncc([N+](=O)[O-])n1CCO [Metronidazole (Flagyl)]	105% and 104%	109	107	109	104	103	106	111
Cc1c(Nc2ncccc2C(=O)O)cccc1C(F)(F)F [Flunixin meglumin]	95.8% and 87.2%	93.9	89.8	96.2	87.4	89.4	90.4	101
CN(Cc1ccc(C(C)(C)C)cc1)Cc1cccc2ccccc12 [Butenafine HCl]	97% and 102%	91.6	84.1	105	93.4	98	85.5	101
CC(=O)Oc1ccc(C(=C2CCCCC2)c2ccc(OC(C)=O)cc2)cc1 [Cyclofenil]	98% and 94.2%	98.5	96.8	95.8	94.3	102	96.8	96.9
O=C1C(c2c(O)[nH]c3ccccc23)=Nc2ccccc21 [Indirubin]	92.2% and 98.7%	87.3	92.3	87.8	87.5	87.9	91.8	92.9
C=C(C)C1CCC2(C)CCC(=O)C(C)=C2C1 (stereo not drawn)	111% and 105%	112	106	100	112	110	102	101

SMILES	cell viability (K562; SRSF2 genotype: SRSF2 P95H/wt)	cell viability (K562; SRSF2 genotype: SRSF2 wt/wt) [%]	cell viability (MARIMO; SRSF2 genotype: SRSF2 P95H/wt) [%]	cell viability (MARIMO; SRSF2 genotype: SRSF2 wt/wt) [%]	cell viability (MOLM14; SRSF2 genotype: SRSF2 P95H/wt) [%]	cell viability (MOLM14; SRSF2 genotype: SRSF2 wt/wt) [%]	cell viability (OCI-AML2; SRSF2 genotype: P95H/wt) [%]	cell viability (OCI-AML2; SRSF2 genotype: wt/wt) [%]
O=C(c1ccc(Oc2ccccc2)cc1Cl)c1c[nH]c2ncnc(N[C@@H]3CC[C@@H](CO)OC3)c12	9.11% and 19%	14.3	23.1	22.1	12.6	17	13.4	16.1
O=c1ccc2ccc(OCCCCN3CCN(c4cccc5sccc45)CC3)cc2[nH]1 [Brexpiprazole]	37.4% and 28.9%	60.1	43.1	39.2	33	23.4	15.4	21.6
COc1cc2ncc(-c3ccccc3)nc2cc1OC [Tyrphostin AG 1296 (AG 1296)]	90.3% and 94.9%	93	81.5	82.2	48.2	56	69.5	65.6
NC(=O)c1cnccn1 [Pyrazinamide (Pyrazinoic acid amide)]	107% and 105%	110	104	114	103	105	95.6	109
C=C[C@](C)(O)CC[C@@H]1[C@@]2(C)CCCC(C)(C)[C@@H]2CC[C@@]1(C)O [Sclareol]	93.2% and 93.5%	95.6	94.5	94.3	106	103	89.2	85.1
Cc1c(Cl)cccc1Nc1ccccc1C(=O)O [Tolfenamic acid]	103% and 101%	101	107	102	99.8	102	106	106
COCCOC(=O)C1=C(C)NC(C)=C(C(=O)OC(C)C)C1c1cccc([N+](=O)[O-])c1 (stereo not drawn) [Nimodipine (Nimotop)]	88.8% and 92.4%	99.3	85.2	92.7	87.6	99.4	83.7	88.4
CC1CCc2cc(F)cc3c(=O)c(C(=O)O)cn1c23 (stereo not drawn) [Flumequine]	96.6% and 94.5%	97.5	95.6	104	95.1	102	96.3	107
Cc1ccc(-c2c(-c3nn(C)c4ncnc(N5CC[C@H](N6CCCCC6)C5)c34)cnn2C)cc1	92.8% and 98%	105	96.5	98.5	95.1	101	103	102
NCCOc1ccc(Cl)cc1C(=O)Nc1ccc([N+](=O)[O-])cc1Cl	29.7% and 24.1%	23.4	35.4	37.5	21.3	14.6	4.88	14.7
Cn1cc(/C=C/C(=O)c2cccc(F)c2)cc1/C=C/C(=O)NO	90.3% and 97.5%	99.5	61.5	72.4	70.1	64.5	59.5	65.3
O=C(/C=C/c1ccc(O)c(O)c1)O[C@@H]1C[C@](O)(C(=O)O)C[C@@H](O)[C@H]1O [Chlorogenic acid]	102% and 109%	99.4	99.4	108	104	102	99	102
COc1ccc2cc(C(=O)O)ccc2c1 [6-Methoxy-2-naphthoic acid]	108% and 98.7%	94.2	92	99.7	88.6	93.8	89.4	92.4
O=C(O)[C@H](O)c1ccccc1 [(R)-(-)-Mandelic acid]	94% and 92.9%	89.4	91.2	105	91.8	92.6	98.2	106
COc1cc(CO)ccc1O [Vanillyl Alcohol]	97.3% and 89.7%	88.8	94.9	100	92.1	95.9	92.4	91.7
CC(C)NCC(O)COc1cccc2ccccc12 (stereo not drawn) [Propranolol HCl]	94% and 88.3%	97.6	86.2	92.9	94.2	98.2	84.7	97
N#CC[C@H](C1CCCC1)n1cc(-c2ncnc3[nH]ccc23)cn1 [S-Ruxolitinib]	108% and 98.5%	113	101	104	75.5	89.4	83.4	77.2
CC(NC(=O)Cc1cc(F)cc(F)c1)C(=O)NC(C(=O)OC(C)(C)C)c1ccccc1 (stereo not drawn)	98.8% and 103%	106	83.2	95.7	96.8	103	90	102
CN1CC[C@@H](c2c(O)cc(O)c3c(=O)cc(-c4ccccc4Cl)oc23)[C@@H]1CO	5.12% and 15.8%	7.55	7.83	3.59	2.24	0.71	1.64	13.3
Cc1nc2ccc(NC(=O)Nc3ccnc4cccnc34)cc2o1	99.3% and 105%	98.3	96.4	89.9	104	107	88.2	96.4
